This excerpt belongs to a sample that is enriched for the strongest signals.
Legend:
Assay in all cases: glycan array binding signal (z-score within array); higher = stronger binding
Settings in all cases: glycan notation: IUPAC condensed, linker removed
[1] = molecular target: Fuc(a1-3)[Gal3S(b1-4)]Glc
In short: (§1)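 Glycan array binding is given as a within-array Z-score, which can be read as non-binding when negative. The arrays, 3228 of them, came from the Consortium for Functional Glycomics database and were retained only where the protein sequence was available. Z-scores were averaged across arrays of the same protein sequence at different concentrations or buffers and across linkers.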

[2] = molecular target: Fuc(a1-3)[GalNAc(b1-4)]Gal(b1-4)GlcNAc
In short: as §1

Gal(a1-2)Gal = molecular target: Gal(a1-2)Gal
In short: as §1

Gal(a1-4)Gal(b1-4)Gal = molecular target: Gal(a1-4)Gal(b1-4)Gal
In short: as §1

Gal(b1-3)Gal = molecular target: Gal(b1-3)Gal
In short: as §1

[3] = molecular target: Gal(b1-3)GalNAc(b1-3)Gal(a1-4)Gal(b1-4)Glc
In short: as §1

[4] = molecular target: Gal(b1-3)GlcNAc(b1-3)Gal(b1-3)GlcNAc
In short: as §1

[5] = molecular target: Gal(b1-3)[Fuc(a1-4)]GlcNAc(b1-3)Gal(b1-4)GlcNAc
In short: as §1

[6] = molecular target: Gal(b1-3)[Fuc(a1-4)]GlcNAc(b1-3)Gal(b1-4)[Fuc(a1-3)]GlcNAc
In short: as §1

[7] = molecular target: Gal(b1-4)GalNAc(a1-3)[Fuc(a1-2)]Gal(b1-4)GlcNAc
In short: as §1

[8] = molecular target: Gal(b1-4)GalNAc(b1-3)[Fuc(a1-2)]Gal(b1-4)GlcNAc
In short: as §1

Gal(b1-4)Glc6S = molecular target: Gal(b1-4)Glc6S
In short: as §1

[9] = molecular target: Gal(b1-4)GlcNAc(b1-3)Gal(b1-4)[Fuc(a1-3)]GlcNAc(b1-3)Gal(b1-4)[Fuc(a1-3)]GlcNAc
In short: as §1

Gal3S(b1-3)GalNAc = molecular target: Gal3S(b1-3)GalNAc
In short: as §1

Gal3S(b1-4)GlcNAc6S = molecular target: Gal3S(b1-4)GlcNAc6S
In short: as §1

Gal4S6S(b1-4)GlcNAc = molecular target: Gal4S6S(b1-4)GlcNAc
In short: as §1

GlcA(b1-6)Gal = molecular target: GlcA(b1-6)Gal
In short: as §1

[10] = molecular target: GlcNAc(b1-3)Gal(b1-3)GalNAc
In short: as §1

[11] = molecular target: GlcNAc(b1-4)GlcNAc(b1-4)GlcNAc
In short: as §1

Kdn(a2-3)Gal(b1-3)GlcNAc = molecular target: Kdn(a2-3)Gal(b1-3)GlcNAc
In short: as §1

[12] = molecular target: Man(a1-2)Man(a1-2)Man(a1-3)[Man(a1-2)Man(a1-3)[Man(a1-2)Man(a1-6)]Man(a1-6)]Man(b1-4)GlcNAc(b1-4)GlcNAc
In short: as §1

[13] = molecular target: Neu5Ac(a2-3)Gal(b1-4)GlcNAc(b1-3)Gal(b1-4)GlcNAc
In short: as §1

[14] = molecular target: Neu5Ac(a2-3)Gal(b1-4)GlcNAc(b1-6)[Gal(b1-3)]GalNAc
In short: as §1

[15] = molecular target: Neu5Ac(a2-3)Gal6S(b1-4)[Fuc(a1-3)]GlcNAc
In short: as §1

[16] = molecular target: Neu5Ac(a2-8)Neu5Ac(a2-8)Neu5Ac(a2-8)Neu5Ac(a2-3)[GalNAc(b1-4)]Gal(b1-4)Glc
In short: as §1

[17] = molecular target: Fuc(a1-3)[Gal(b1-4)]GlcNAc(b1-3)Gal(b1-3)[Fuc(a1-4)]GlcNAc
In short: as §1

[18] = molecular target: Fuc(a1-3)[Gal(b1-4)]GlcNAc(b1-4)Gal(b1-4)[Fuc(a1-3)]GlcNAc(b1-4)Gal(b1-4)[Fuc(a1-3)]GlcNAc
In short: as §1

Gal(a1-6)Glc = molecular target: Gal(a1-6)Glc
In short: as §1

Gal(b1-3)Gal(b1-4)GlcNAc = molecular target: Gal(b1-3)Gal(b1-4)GlcNAc
In short: as §1

Gal(b1-3)GlcNAc = molecular target: Gal(b1-3)GlcNAc
In short: as §1

[19] = molecular target: Gal(b1-3)GlcNAc(b1-2)Man(a1-3)[Gal(b1-3)GlcNAc(b1-2)Man(a1-6)]Man(b1-4)GlcNAc(b1-4)GlcNAc
In short: as §1

[20] = molecular target: Gal(b1-3)GlcNAc(b1-3)Gal(b1-4)Glc
In short: as §1

[21] = molecular target: Gal(b1-3)[Fuc(a1-4)]GlcNAc
In short: as §1

[22] = molecular target: Gal(b1-4)GlcNAc(b1-3)[Gal(b1-4)GlcNAc(b1-6)]Gal(b1-4)GlcNAc
In short: as §1

Gal6S(b1-4)Glc = molecular target: Gal6S(b1-4)Glc
In short: as §1

[23] = molecular target: GlcNAc(b1-3)[GlcNAc(b1-6)]GalNAc
In short: as §1

[24] = molecular target: GlcNAc(b1-4)GlcNAc(b1-4)GlcNAc(b1-4)GlcNAc(b1-4)GlcNAc(b1-4)GlcNAc
In short: as §1

[25] = molecular target: Man(a1-2)Man(a1-2)Man(a1-3)Man
In short: as §1

[26] = molecular target: Man(a1-2)Man(a1-2)Man(a1-6)[Man(a1-3)]Man
In short: as §1

[27] = molecular target: Man(a1-2)Man(a1-3)[Man(a1-2)Man(a1-6)]Man
In short: as §1

[28] = molecular target: Man(a1-2)Man(a1-3)[Man(a1-6)]Man(a1-6)[Man(a1-2)Man(a1-3)]Man(b1-4)GlcNAc(b1-4)GlcNAc
In short: as §1

[29] = molecular target: Man(a1-2)Man(a1-6)[Man(a1-3)]Man(a1-6)[Man(a1-2)Man(a1-2)Man(a1-3)]Man(b1-4)GlcNAc(b1-4)GlcNAc
In short: as §1

[30] = molecular target: Man(a1-3)[Man(a1-6)]Man(a1-6)[Man(a1-2)Man(a1-3)]Man(b1-4)GlcNAc(b1-4)GlcNAc
In short: as §1

Neu5Ac(a2-3)Gal = molecular target: Neu5Ac(a2-3)Gal
In short: as §1

[31] = molecular target: Neu5Ac(a2-3)Gal(b1-3)[Fuc(a1-4)]GlcNAc(b1-3)Gal(b1-4)[Fuc(a1-3)]GlcNAc
In short: as §1

[32] = molecular target: Neu5Ac(a2-3)[GalNAc(b1-4)]Gal(b1-4)Glc
In short: as §1

[33] = molecular target: Neu5Ac(a2-3)[Neu5Ac(a2-6)]GalNAc
In short: as §1

[34] = molecular target: Neu5Ac(a2-8)Neu5Ac(a2-3)[GalNAc(b1-4)]Gal(b1-4)Glc
In short: as §1

[35] = molecular target: Neu5Ac(b2-6)Gal(b1-4)GlcNAc
In short: as §1

B1: C-Reactive Protein (Homo sapiens), P02741 (protein)
chain: MEKLLCFLVLTSLSHAFGQTDMSRKAFVFPKESDTSYVSLKAPLTKPLKAFTVCLHFYTELSSTRGYSIFSYATKRQDNEILIFWSKDIGYSFTVGGSEILFEVPEVTVAPVHICTSWESASGIVEFWVDGKPRVRKSLKKGYTVGAEASIILGQEQDSFGGNFEGSQSLVGDIGNVNMWDFVLSPDEINTIYLGGPFSPNVLNWRALKYEVQGEVFTKPQLWP
glycan array binding signal (z-score) [1]: 0.735
glycan array binding signal (z-score) [2]: -0.478
glycan array binding signal (z-score) (Gal(a1-2)Gal): -0.469
glycan array binding signal (z-score) (Gal(a1-4)Gal(b1-4)Gal): -0.603
glycan array binding signal (z-score) (Gal(b1-3)Gal): -0.554
glycan array binding signal (z-score) [3]: -0.576
glycan array binding signal (z-score) [4]: 1.62
glycan array binding signal (z-score) [5]: -0.4
glycan array binding signal (z-score) [6]: -0.468
glycan array binding signal (z-score) [7]: -0.454
glycan array binding signal (z-score) [8]: -0.521
glycan array binding signal (z-score) (Gal(b1-4)Glc6S): 0.381
glycan array binding signal (z-score) [9]: 0.095
glycan array binding signal (z-score) (Gal3S(b1-3)GalNAc): 0.199
glycan array binding signal (z-score) (Gal3S(b1-4)GlcNAc6S): 1.48
glycan array binding signal (z-score) (Gal4S6S(b1-4)GlcNAc): 2.24
glycan array binding signal (z-score) (GlcA(b1-6)Gal): -0.49
glycan array binding signal (z-score) [10]: -0.505
glycan array binding signal (z-score) [11]: 1.94
glycan array binding signal (z-score) (Kdn(a2-3)Gal(b1-3)GlcNAc): -0.402
glycan array binding signal (z-score) [12]: -0.496
glycan array binding signal (z-score) [13]: -0.055
glycan array binding signal (z-score) [14]: 1.51
glycan array binding signal (z-score) [15]: 0.578
glycan array binding signal (z-score) [16]: 0.158

B2: Surfactant Protein D (Human); Neck + Carbohydrate Recognition Domain (NCRD) (Homo sapiens) (protein)
chain: MLLFLLSALVLLTQPLGYLEAEMKTYSHRTMPSACTLVMCSSVESGLPGRDRDGREGPRGEKGDPGLPGAAGQAGMPGQAGPVGPKGDNGSVGEPGPKGDTGPSGPPGPPGVPGPAGREGALGKQGNIGPQGKPGPKGEAGPKGEVGAPGMQGSAGARGLAGPKGERGVPGERGVPGNTGAAGSAGAMGPQGSPGARGPPGLKGDKGIPGDKGAKGESGLPDVASLRQQVEALQGQVQHLQAAFSQYKKVELFPNGQSVGEKIFKTAQFVKPFTEAQLLCTQAGGQLASPRSAAENAALQQLVVAKNEAAFLSMTDSKTEGKFTYPTGESLVYSNWAPGEPNDDGGSEDCVEIFTNGKWNDRACGEKRLVVCEF
glycan array binding signal (z-score) [17]: -0.257
glycan array binding signal (z-score) [18]: -0.273
glycan array binding signal (z-score) (Gal(a1-6)Glc): -0.083
glycan array binding signal (z-score) (Gal(b1-3)Gal(b1-4)GlcNAc): -0.274
glycan array binding signal (z-score) (Gal(b1-3)GlcNAc): -0.263
glycan array binding signal (z-score) [19]: -0.275
glycan array binding signal (z-score) [20]: -0.271
glycan array binding signal (z-score) [21]: -0.233
glycan array binding signal (z-score) [6]: -0.053
glycan array binding signal (z-score) [22]: -0.29
glycan array binding signal (z-score) (Gal6S(b1-4)Glc): -0.216
glycan array binding signal (z-score) [23]: -0.258
glycan array binding signal (z-score) [11]: -0.24
glycan array binding signal (z-score) [24]: 0.127
glycan array binding signal (z-score) [25]: 6.02
glycan array binding signal (z-score) [26]: 5.46
glycan array binding signal (z-score) [27]: 4.89
glycan array binding signal (z-score) [28]: 6.78
glycan array binding signal (z-score) [29]: 5.33
glycan array binding signal (z-score) [30]: 4.68
glycan array binding signal (z-score) (Neu5Ac(a2-3)Gal): -0.243
glycan array binding signal (z-score) [31]: 0.1
glycan array binding signal (z-score) [32]: -0.277
glycan array binding signal (z-score) [33]: -0.296
glycan array binding signal (z-score) [34]: -0.238
glycan array binding signal (z-score) [35]: -0.288
